Screening data (PubChem BioAssay)
Compounds with a hit are over-represented: about 7.5% of the library has one in this group of screens.
VP16 counter: counter-screen for ROR gamma inhibitors: Gal4-VP16 reporter. Drosophila S2 Gal4-VP16 UAS-luciferase, luminescence, 20 h. Potency, µM (series often up to 53.6 µM), actives largely listed as inhibitors. actives 3.5% (n = 310,000). AID 2546;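 also: Gal4-VP16 expression switched on by copper sulfate through the metallothionein promoter; nearly all actives have a fitted effect of over 50% in size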
TSHR antag: antagonists of human thyroid stimulating hormone receptor; TSHR-expressing cells, TSH-stimulated cAMP HTRF, 2 h; hits give low values; activity change, negative = inhibition, % at 11.5 µM; actives 0.2% (n = 330,000); AID 504810;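 active = activity change below a set negative limit, meaning inhibition stronger than a set level, cut at about -70% in these data; inconclusive = activity change between two set negative limits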
Target sequence (P16473 whole entry, looked up): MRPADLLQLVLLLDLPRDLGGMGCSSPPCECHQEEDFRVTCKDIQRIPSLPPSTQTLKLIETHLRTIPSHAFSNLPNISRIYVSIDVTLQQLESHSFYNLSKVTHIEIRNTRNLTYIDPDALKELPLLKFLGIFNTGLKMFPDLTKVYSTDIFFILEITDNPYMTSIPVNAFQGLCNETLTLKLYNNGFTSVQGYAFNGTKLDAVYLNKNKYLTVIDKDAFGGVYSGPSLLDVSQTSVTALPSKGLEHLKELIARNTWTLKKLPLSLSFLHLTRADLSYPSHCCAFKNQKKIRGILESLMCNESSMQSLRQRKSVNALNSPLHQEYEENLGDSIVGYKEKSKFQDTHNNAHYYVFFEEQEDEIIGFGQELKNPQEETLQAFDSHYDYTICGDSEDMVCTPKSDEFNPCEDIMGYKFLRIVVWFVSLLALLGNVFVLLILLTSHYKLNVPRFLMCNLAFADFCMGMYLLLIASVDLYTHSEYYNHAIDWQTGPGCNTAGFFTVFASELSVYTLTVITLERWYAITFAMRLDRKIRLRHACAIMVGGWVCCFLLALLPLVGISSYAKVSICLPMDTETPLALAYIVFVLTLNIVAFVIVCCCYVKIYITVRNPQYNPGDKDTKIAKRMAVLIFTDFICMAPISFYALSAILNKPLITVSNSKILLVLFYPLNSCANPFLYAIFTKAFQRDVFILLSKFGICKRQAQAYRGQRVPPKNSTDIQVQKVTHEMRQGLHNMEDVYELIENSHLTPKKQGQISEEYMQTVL
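TSHR-expressing cells were treated with compounds, then stimulated with TSH at EC80 (4nM final) for 2 hours at 37 deg C. Cellular cAMP was measured by HTRF competition between lysate cAMP and cAMP-d2 for a cryptate-labelled anti-cAMP antibody.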
RORg inh: ROR gamma (mouse) transcription inhibition; P51450; Drosophila S2 Gal4-RORgamma UAS-luciferase reporter, 20 h; Potency, µM (doses to about 53.6 µM), actives largely listed as inhibitors; actives 5.4% (n = 310,000); also: nearly all actives have a fitted effect of over 60% in size
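Luciferase reporter read in Schneider cells carrying Gal4-RORγ (mouse) and UAS-Photinus luciferase; cells given compound 1 h before 700 uM copper sulfate induction, then incubated 20 h at ambient temperature.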
ELG1 DNA repair: ELG1-dependent DNA repair inhibition | Potency, µM (titrated, usually from 46.1 µM), usual class: inhibitors | HEK293T ELG1-luciferase reporter, luminescence, 16 h; DNA damage induced by 5-fluorouridine | actives 2.3% (n = 330,000); also: nearly all actives have a fitted effect of over 55% in size
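5-Fluorouridine DNA damage + compound/DMSO, 2,000 cells/well, 16 h, 37 °C/5% CO2. ONE-Glo, 30 min RT, luminescence. Readout = decrease in reporter signal.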
B2AR arrestin: recruits beta-arrestin to the human beta2-adrenergic receptor | beta-arrestin recruitment to beta2AR, cell-based reporter | Potency, µM (titrated, usually from 46.1 µM), hits mostly activators | actives 0.02% (n = 330,000) | AID 492947; also: nearly all actives have a fitted effect of over 65% in size
Numbers stand for hits; n = inactive; u = inconclusive; x = no result given; [ ] = another dose, or the depositor's remark. Unless noted, calls follow the shape of the dose curve; as a rule, active = well fitted curve in the direction sought with a large enough effect; inconclusive = small, poorly fitted or top-dose-only effect, or another doubt; inactive = no such curve, though single readings can be large; an effect the other way counts as inactive or inconclusive.

SMILES | VP16 counter | TSHR antag | RORg inh | ELG1 DNA repair | B2AR arrestin
CC(=O)N1CCN(C(=O)c2ccc(NS(=O)(=O)c3ccc4c(c3)OCCO4)cc2)CC1 | x | n | x | n | n
COc1cccc(CN2CC34CC(c5ccc(C(C)=O)cc5)C(CC3S2(=O)=O)O4)c1 (centres undefined) | n | x | n | x | x
Cc1ccc(-c2ccnc(=S)[nH]2)cc1 | 3.5µM | n | 2.8µM | n | n
CNCc1ccccc1Sc1ccc(O)c(O)c1 | 7.08µM | n | 8.91µM | n | n
Clc1ccc(-c2c[n+](Cc3cccc(Cl)c3)c3n2CCC3)cc1 | n | n | u | n | n
Cc1ccc(-n2cnc(N)c2C(=O)c2cccc([N+](=O)[O-])c2)cc1 | n | n | n | u | n
O=C(/C=C/c1ccccc1[N+](=O)[O-])Oc1ccccc1 | n | n | n | n | n
O=C(Nc1cccc(S(=O)(=O)N2CCCCC2)c1)c1ccc([N+](=O)[O-])o1 | u | n | 10µM | u | n
Cc1csc(C(C#N)C(=O)c2cc3ccccc3o2)n1 (centres undefined) | n | n | 10µM | u | n
O=C(COc1ccccc1)NNc1nc2ccccc2s1 | 11.2µM | n | 5.01µM | u | n
CC1(C)Cc2c(sc3nnn(CC(=O)Nc4ccccc4)c(=O)c23)CO1 | n | n | n | u | n
O=C(CNC(=O)c1ccc(Br)cc1)NCc1cccnc1 | n | n | n | n | n
S=c1[nH]nc(Cc2ccc(Cl)cc2)n1-c1ccc2c(c1)OCCO2 | n | n | 2.8µM | n | n
CC1Cc2ccccc2N1C(=O)CSc1nnc(Cc2ccccc2)n1CCc1ccccc1 (centres undefined) | n | n | n | 18.4µM | n
O=C(CN1CCN(S(=O)(=O)c2ccc(F)cc2)CC1)NCC1(N2CCOCC2)CCCCC1 | x | n | x | n | n
CC(=O)CC(=O)Nc1ccc(C(N)=O)cc1 | n | n | 11µM | n | n
Cc1ccc(OCCCC(=O)Nc2ccc(Cl)c(S(=O)(=O)N3CCOCC3)c2)cc1 | x | n | x | 23.1µM | n
COc1ccc(-c2csc(NC(=O)c3ccccc3NS(=O)(=O)c3ccc(C)cc3)n2)cc1 | u | -82 | n[10 µM] | 13µM | n
CCN(CC1COc2ccccc2O1)C(=S)NC1CC2CCC1C2 (centres undefined) | u | n | 8.9µM | u | n
CC(=O)OC1CC(C)OC(C)O1 (centres undefined) | n | x | n | x | x
COC(=O)[C@@]1(Cc2ccccc2)[C@H]2c3cc(C(=O)N4CCCC4)n(CC4CC4)c3C[C@H]2CN1C(=O)c1ccccc1 | n | x | n | x | x
Cn1c(CNc2cccc(C(F)(F)F)c2)n[nH]c1=S | n | n | u | n | n
Cc1ccc(NC(=O)c2ccc([N+](=O)[O-])cc2)cc1S(=O)(=O)N(C)C | n | n | n | 18µM | n
Cc1ccc(-c2nc(-c3ccccc3)no2)cc1 | 13µM | n | 10µM | u | n
COc1ccccc1C(=O)c1cc2ccc(O)cc2oc1=O | n | n | 20µM | u | n
SMILES | VP16 counter | TSHR antag | RORg inh | ELG1 DNA repair | B2AR arrestin
NC(=O)CC(NC(=O)c1ccccc1)c1ccc(N2CCC(Cc3ccccc3)CC2)c([N+](=O)[O-])c1 (centres undefined) | 11.2µM | n | u | u | n
CC[C@H]1NC(=O)c2cc(S(N)(=O)=O)c(Cl)cc2N1 | n | x | n[2.98 µM] | x | x
CCN1CCN(Cc2ccc(NC(=O)c3ccc(C)c(NC(=O)c4nccn4C)c3)cc2C(F)(F)F)CC1 | u | n | u | n | n
O=C(Nc1ccc(Cl)cc1)C1CCCN(C2=NS(=O)(=O)c3ccccc32)C1 (centres undefined) | x | n | x | n | n
O=C(NC(=S)Nc1cccnc1)c1cccc(Br)c1 | u | n | u | n | n
O=C(CC12CC3CC(C1)CC(CC(=O)NC1=NCCS1)(C3)C2)NC1=NCCS1 | n | n | u | n | n
Cc1ccc(-n2nc3c(=O)n(CC(=O)NCc4ccccc4)nc(C)c3c2C)cc1 | n | n | n | u | n
COc1cc(C(=O)N/N=C/c2ccsc2C)cc(OC)c1OC | u | n | 13µM | n | n
O=C(NC(=S)Nc1ccc(N2CCOCC2)cc1)c1cccc([N+](=O)[O-])c1 | 2.8µM | n | 2.2µM | n | n
CCCCC(=O)NC(c1ccc(Cl)cc1Cl)c1ccc2cccnc2c1O (centres undefined) | 3.2µM | n | 3.2µM | u | n
Cc1csc(SCC(=O)N(C)C2CCS(=O)(=O)C2)n1 (centres undefined) | x | n | x | n | n
CSc1nsc(SCC(=O)Nc2ccc(C(N)=O)cc2)n1 | u | n | 3.2µM | u | n
CC[C@H](C)[C@H](NC(=O)[C@H](CCC(=O)O)NC(=O)CNC(=O)[C@@H](NC(=O)[C@H](CCC(=O)O)NC(=O)[C@H](CCC(=O)O)NC(=O)[C@H](CC(C)C)NC(=O)CNC(=O)[C@@H]1CCCN1C(=O)[C@H](CCC(=O)O)NC(=O)[C@@H](N)[C@@H](C)O)C(C)C)C(=O)N[C@@H](CCC(=O)O)C(=O)N[C@@H](CCC(N)=O)C(=O)N[C@@H](CCCCN)C(=O)N[C@@H](CCC(N)=O)C(=O)N[C@@H](CC(C)C)C(=O)N[C@@H](CCC(N)=O)C(=O)O | n | x | n | x | x
CC(=O)c1cccc(Nc2ncnc3ccc(Br)cc23)c1 | n | n | n | 18.3µM | n
Cc1ccc(NC(=O)c2cc(N3C(=O)C=CC3=O)ccc2Cl)cc1C | 7.94µM | n | u | u | n
O=C(COC(=O)CCc1nc2ccccc2n1-c1ccccc1)Nc1ccc(N2CCCCC2)cc1 | 6.31µM | n | u | n | n
O=C(N/N=C/c1ccoc1)c1ccccc1 | n | n | n | u | n
CC(=O)c1cccc(NC(=O)c2ccc3c(c2)CCN3S(=O)(=O)c2ccccc2)c1 | 13µM | n | u | u | n
N#C/C(=C/c1ccc(N2CCCCCC2)o1)c1cccc(F)c1 | u | n | n | u | n
COc1ccccc1Nc1c2c(nc3ccccc13)CCC2 | n | n | n | u | n
CCC(=O)O[C@H](CC(=O)O)C[N+](C)(C)C | n | x | n | x | x
CCc1nnc(NC(=O)CSc2nnc(CSc3nc(C)cc(C)n3)o2)s1 | 13µM | n | 5.6µM | n | n
Cc1ccc2c(Cl)cc(Cl)c(OCC(=O)NCc3ccco3)c2n1 | 11.2µM | n | 7.08µM | n | n
CC(C)=CCl | n | x | n | x | x
CCc1c(C(=O)Nc2ncn(Cc3cccc(C)c3)n2)csc1C | 12.6µM | n | 3.98µM | n | n
SMILES | VP16 counter | TSHR antag | RORg inh | ELG1 DNA repair | B2AR arrestin
COCC(=O)N1CCC[C@@]2(CCN(c3ncccn3)C2)C1 | n | x | n | x | x
COc1cccc(OC)c1C(=O)Nc1ccc2c(c1)CCCN2S(=O)(=O)c1ccc(C)cc1 | n | n | n | n | n
O=C1c2ccccc2NC(c2ccc(-c3ccccc3F)o2)N1O (centres undefined) | x | n | x | u | n
CCc1nc(Nc2ccc(O)cc2)c2oc3ccccc3c2n1 | n | n | n | 16µM | n
Cc1ccc(C(=O)Nc2cccc([N+](=O)[O-])c2)cc1S(=O)(=O)Nc1ccc(NC(=O)c2ccccc2)cc1 | n | n | u | 5.2µM | n
CCCn1c(C(C)Nc2nc(-c3cc(Cl)c(N)c(Cl)c3)cs2)nc2cc(Cl)c(N3CCCCC3)cc21 (centres undefined) | n | n | 14.1µM | n | u
COc1ccccc1-c1nc(SCC(=O)Nc2ccccc2F)n[nH]1 | n | n | n | n | n
